# Screening results as filed in PubChem BioAssay.
# A selection: hits, their analogues and other compounds. The true share with any hit is near 8.5%.
# RGS12 GoLoco inh = qHTS Assay for Inhibitors of RGS12 GoLoco Motif Activity (Red Fluorophore). AID 880, 2007. Gai1:RGS12 GoLoco peptide FP, rhodamine, 10 min. 230,000 tested, 0.44% active. Guanine nucleotide-binding protein G(i) subunit alpha-1 (Homo sapiens), P63096. Potency, µM (series often up to 61.6 µM), without a hit: at the top dose activity, negative = inhibition, actives largely listed as inhibitors; active = well fitted inhibition curve with a large enough effect, not every such curve was filed as active; inactive = no such curve, though single readings can be large or run the other way; also: potency is read from the fitted curve at half-maximal effect; nearly all actives have a fitted effect of over 30% in size
# Sfp inh = qHTS Assay for Inhibitors of Bacillus subtilis Sfp phosphopantetheinyl transferase (PPTase) | 4'-phosphopantetheinyl transferase ffp (Bacillus subtilis), Q9F4F7 | Biochemical Sfp PPTase activity, qHTS | Potency, µM, without a hit: largest response in the series, negative = inhibition, hits mostly inhibitors | 310,000 tested, 3.5% active | AID 1490, 2009;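 also: the enzyme is Sfp with the accession as filed and its product quenches rhodamine fluorescence; potency is read from the fitted curve at half-maximal effect; 0% = enzyme reaction without inhibitor and -100% = no enzyme wells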
#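 Reaction rates are the 30-min fluorescence difference (ex 525, em 598 nm) in wells containing 15 nM Sfp, 5 uM rhodamine-CoA and 12.5 uM BHQ-2-YbbR at pH 7.6 with 10 mM MgCl2.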
# NPSR antagonist = qHTS Assay for Antagonists of the Neuropeptide S Receptor: cAMP Signal Transduction; 220,000 tested, 1% active; Q6W5P4; Potency, µM (titrated, usually from 38.3 µM), without a hit: top-dose activity change, negative = inhibition, actives largely listed as inhibitors; CHO-NPSR cells, cAMP TR-FRET, antagonist mode; also: potency is read from the fitted curve at half-maximal effect; nearly all actives have a fitted effect of over 50% in size
# Coupling enz = qHTS Assay for Inhibitors of Fructose-1,6-bisphosphate Aldolase from Giardia Lamblia: Coupling assay counterscreen. coupling enzyme system counterscreen, AmpLite Red fluorescence. activity change, negative = inhibition, % at 58.2 µM, hits read low. 290,000 tested, 0.67% active. AID 2472, 2010; in the data active = activity change below about -30%
#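 First, compound is pin-transferred into glyceraldehyde-3-phosphate coupling-enzyme reagent at 57.5 uM final and held 10 min at RT. Next, substrate, coupling system and AmpLite Red are added. After 20 min RT, fluorescence (525/598 nm) is read.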
# ALDH1A1 inh = qHTS Assay for Inhibitors of Aldehyde Dehydrogenase 1 (ALDH1A1); Aldehyde dehydrogenase 1A1 (Homo sapiens), P00352; Purified ALDH1A1, NADH fluorescence, propionaldehyde substrate; Potency, µM (highest dose often 75.3 µM), for the others: top-dose activity, negative = inhibition, actives largely listed as inhibitors; 220,000 tested, 7.3% active; AID 1030, 2008; active = well fitted inhibition curve with a large enough effect, not every such curve was filed as active; inconclusive = small, poorly fitted or top-dose-only effect, or another doubt; inactive = no such curve, though single readings can be large or run the other way;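 also: potency is read from the fitted curve at half-maximal effect; plate controls were no enzyme wells and a reference inhibitor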
# Target sequence (P00352 whole entry, looked up): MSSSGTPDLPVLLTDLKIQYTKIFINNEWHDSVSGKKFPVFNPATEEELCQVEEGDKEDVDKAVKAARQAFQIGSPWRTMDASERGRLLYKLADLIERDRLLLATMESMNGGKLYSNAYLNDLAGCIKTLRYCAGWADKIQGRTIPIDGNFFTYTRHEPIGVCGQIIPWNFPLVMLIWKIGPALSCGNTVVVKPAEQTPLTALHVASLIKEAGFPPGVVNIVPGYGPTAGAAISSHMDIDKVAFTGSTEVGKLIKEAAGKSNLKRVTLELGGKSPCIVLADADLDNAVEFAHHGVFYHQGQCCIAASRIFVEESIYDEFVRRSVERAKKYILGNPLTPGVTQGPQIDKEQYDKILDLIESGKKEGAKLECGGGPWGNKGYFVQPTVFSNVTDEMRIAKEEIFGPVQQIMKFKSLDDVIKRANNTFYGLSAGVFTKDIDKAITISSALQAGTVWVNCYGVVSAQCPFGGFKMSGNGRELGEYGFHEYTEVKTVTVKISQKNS
# JMJD2E inh = qHTS Assay for Inhibitors of Human Jumonji Domain Containing 2E (JMJD2E); Potency, µM (highest dose often 57.1 µM), inactives show at the highest dose activity change, negative = inhibition, hits mostly inhibitors; 230,000 tested, 1.6% active; JMJD2E catalytic domain, FDH-coupled NADH fluorescence (FDH is formaldehyde dehydrogenase);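 also: potency is read from the fitted curve at half-maximal effect; 0% = wells with enzyme and -100% = buffer wells without enzyme; nearly all actives have a fitted effect of over 50% in size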
# Numbers without * were called inactive; ? = inconclusive; nt = no result shown; [ ] = another dose, or the depositor's remark. Unless noted, calls follow the shape of the dose curve; as a rule, active = well fitted curve in the direction sought with a large enough effect; inconclusive = small, poorly fitted or top-dose-only effect, or another doubt; inactive = no such curve, though single readings can be large; an effect the other way counts as inactive or inconclusive. Unless noted, % is scaled to controls: 0 for no effect and ±100 for the full control effect.
SMILES,RGS12 GoLoco inh,Sfp inh,NPSR antagonist,Coupling enz,ALDH1A1 inh,JMJD2E inh
CC(CS(=O)(=O)c1cccc2cccnc12)N1CCCCC1 (stereo not drawn),nt,-7.3%,11.8%[46.1 µM],-4.9,20µM*,-22.9%
O=C(Nc1cnc2ccccc2c1)c1ccncc1,-1.4%,0.8%,-7.5%[46.1 µM],0.9,?,-5.7%
CC(=C1C(=O)c2ccccc2C1=O)N1CCc2ccccc2C1,14.6%,-6.2%,-12.2%[46.1 µM],-7.2,8.91µM*,3.6%
Cc1ccc(C2C3=C(CC(C)(C)CC3=O)N=C3c4ccccc4C(=O)C32)cc1 (stereo not drawn),21.5%,-16.8%,-49.1%,-5.9,-4.5%,-0.8%
CN(c1ccccc1)S(=O)(=O)c1cccc(C(=O)NCCc2ccc(O)c(O)c2)c1,-18.9%,17.8µM*,-33.2%,-8.2,28.2µM*,14.1µM*
COc1ccc(C2=Nn3c(nnc3-c3ccc(OC)c(OC)c3)SC2)cc1,nt,-6.4%,nt,0.4,nt,nt
O=C(c1c(Cl)cccc1Cl)N1CCN(c2ncccn2)CC1,nt,14.7%,nt,0.2,nt,nt
CCOC(=O)c1sc(=NC(=O)c2ccc(OC(C)C)cc2)n(C)c1C,-0.9%,7.5%,5.01µM*,-0.1,1.9%,-28.7%
CCCCC1(C)OC(=O)C(=Cc2ccc(N(CC)CC)cc2)C(=O)O1 (stereo not drawn),206.2%,-6.9%,-3.6%[46.1 µM],nt,0.398µM*,-12.5%
CCOC(=O)c1oc2ccccc2c1NC(=O)c1ccco1,nt,7.6%,nt,nt,nt,nt
CC1(C)Cc2c(C#N)c(N3CCN(C(=O)c4ccccc4)CC3)nc(-c3ccco3)c2CS1,-0.4%,20µM*,?,-3.0,0.9%,5.3%
Cc1cc(=O)oc2c(O)c(O)ccc12,-14.6%,44.7µM*,nt,-36.0*,?,2.24µM*
Cc1cc(=O)[nH]c(-n2[nH]c(C)cc2=O)n1,6.4%,22.4µM*,-3.5%[46.1 µM],-2.4,0.9%,-11.5%
COCCN1CCn2c(nc3cc(NC(=O)NC4CCCCC4)ccc32)C1,13.7%,-6.5%,-9.8%[46.1 µM],-30.7*,?,?
COc1ccccc1CNC(=O)CN1C(=O)COc2ccc(S(=O)(=O)N3CCCCC3)cc21,nt,1.3%,nt,nt,nt,nt
CC1(C)C(c2cccs2)=[N+]([O-])C2(CCCCC/C2=N\NC(N)=S)N1O (stereo not drawn),-10.4%,89.1µM*,-0.9%[46.1 µM],-11.3,-3.0%,-1.4%
COc1cccc(Nc2nc(N)c([N+](=O)[O-])c(N3CCOCC3)n2)c1,nt,2.4%,nt,-1.9,nt,nt
CCOc1ccc(NC(=O)C(=O)NCCN2CCN(S(=O)(=O)c3ccccc3)CC2)cc1,nt,19.0%,nt,4.0,nt,nt
Cc1ccc(-c2csc3nc(C)n(-n4c(C)ccc4C)c(=O)c23)o1,-11.2%,20µM*,-14.5%[46.1 µM],-1.1,?,-6.0%
CCCc1[nH]nc2c1C(c1ccc(OCCN3CCOCC3)c(OC)c1)C(C#N)=C(N)O2 (stereo not drawn),3.5%,-13.0%,14.9%[46.1 µM],0.6,1.4%,2.3%
COC(=O)C1=C(C)N(Cc2ccc(C)cc2)C(=O)/C1=C\c1cc(OC)c(OC)c(OC)c1,-1.9%,-16.1%,-52.2%,-0.8,-1.3%,-8.2%
COc1ccc(C2/C=C\CN(S(=O)(=O)CC34CCC(CC3=O)C4(C)C)CC(=O)N2Cc2ccc(F)cc2)cc1 (stereo not drawn),nt,11.5%,nt,-0.4,nt,nt
O=C(CCCc1nc2ccccc2s1)Nc1nccs1,-24.8%,44.7µM*,-4.2%[46.1 µM],-0.7,-9.3%,1.6%
